RORgamma inh = ROR gamma (mouse) transcription inhibition; P51450; Drosophila S2 Gal4-RORgamma UAS-luciferase reporter, 20 h; Potency, µM (doses to about 53.6 µM), for inactives: at the highest dose activity change, negative = inhibition, usual class: inhibitors; 5.4% of 310,000 active; AID 2551; further: nearly all actives have a fitted effect of over 60% in size
Target sequence (P51450 whole entry, looked up, the tested form may be a part): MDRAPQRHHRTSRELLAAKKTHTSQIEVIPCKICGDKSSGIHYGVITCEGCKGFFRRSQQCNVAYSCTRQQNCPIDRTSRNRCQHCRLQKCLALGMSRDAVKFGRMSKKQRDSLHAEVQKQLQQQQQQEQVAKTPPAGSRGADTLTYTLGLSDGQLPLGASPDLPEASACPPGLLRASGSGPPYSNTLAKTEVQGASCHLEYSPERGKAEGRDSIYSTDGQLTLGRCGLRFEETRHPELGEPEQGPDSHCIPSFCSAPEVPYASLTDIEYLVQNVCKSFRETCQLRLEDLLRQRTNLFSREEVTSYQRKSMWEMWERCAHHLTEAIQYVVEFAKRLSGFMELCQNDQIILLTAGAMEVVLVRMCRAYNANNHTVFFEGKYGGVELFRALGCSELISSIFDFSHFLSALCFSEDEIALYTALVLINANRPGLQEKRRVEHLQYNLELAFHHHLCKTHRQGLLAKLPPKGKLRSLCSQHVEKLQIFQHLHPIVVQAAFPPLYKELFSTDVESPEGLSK
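A Gal4/UAS one-hybrid system in insect cells: metallothionein-promoter Gal4–ROR gamma fusion plus Photinus luciferase reporter. Copper sulfate 700 uM final, 20 hr ambient incubation, luminescent detection after 10 min with reagent.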
KinaseGlo FLuc = Kinase-Glo luciferase inhibition (counter-screen); 0.28% of 200,000 active; Q27757; AID 1379; Potency, µM (series often up to 38.3 µM), without a hit: top-dose activity change, negative = inhibition, hits mostly inhibitors; Kinase-Glo luciferase, ATP luminescence, 8 min; further: nearly all actives have a fitted effect of over 60% in size
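Light output from Kinase-Glo luciferase with luciferin and 10 uM ATP in 50 mM imidazole pH 7.2, KCl, MgCl2, Tween 20, BSA; compound pin-delivered, 8-min ambient incubation, then luminescence read.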
VP16 counter = Gal4-VP16 reporter inhibition counter-screen. Drosophila S2 Gal4-VP16 UAS-luciferase, luminescence, 20 h. Potency, µM (series often up to 53.6 µM), for inactives: top-dose activity, negative = inhibition, usual class: inhibitors. 3.5% of 310,000 active;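 further: Gal4-VP16 expression switched on by copper sulfate through the metallothionein promoter; nearly all actives have a fitted effect of over 50% in size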
* = called active by the depositor; ? = inconclusive; · = not tested or not shown; [ ] = another dose, or the depositor's remark. Rows were chosen to be rich in hits. Some 6.2% of all compounds tested hit in one or more screens of this group. The call rests on the fitted dose curve; in most records, active means well fitted curve in the direction sought with a large enough effect; inconclusive means small, poorly fitted or top-dose-only effect, or another doubt; inactive means no such curve, though single readings can be large; an effect the other way counts as inactive or inconclusive. On the % scale 0 is the no-effect control and ±100 the full control effect; potency means the concentration at half of the fitted maximal effect.

SMILES	RORgamma inh	KinaseGlo FLuc	VP16 counter
Cc1csc(NC(=O)c2ccccc2[N+](=O)[O-])n1	0%	-2%	8%
CC(NC(=O)C(Cc1ccccc1)NC(=O)c1ccccc1)C(=O)O (stereo unspecified)	1%	11%	-5%
COc1ccc(C(=O)Nc2ccc3ccccc3n2)c(OC)c1OC	8.9µM*	·	10µM*
COc1ccccc1C1SCCN1S(C)(=O)=O (stereo unspecified)	0%	-1%	2%
CCOc1ccc(NC(=S)c2ccc3ccccc3n2)cc1	6.3µM*	·	?
COc1cccc(C(=O)CC(=O)C(=O)Nc2cc(OC)c(OC)c(OC)c2)c1	0%	·	0%
CCN(CC)S(=O)(=O)c1ccc(Oc2ccccc2OC)cc1	19%	·	-7%
CCOC(=O)c1ccc(NC(=S)NCCC2=CCCCC2)cc1	2.8µM*	1%	3.2µM*
Cc1ccc(C(=O)Nc2cc3ccccc3oc2=O)cc1	1.6µM*	8.9µM*	?
CCOc1ccc(CCNC(=O)C(O)c2ccccc2)cc1 (stereo unspecified)	?	·	-9%
CC(=O)Nc1ncc(Cc2cccc(Cl)c2)s1	-20%	-3%	?
CCCCOC(=O)CSc1nc2ccccc2o1	-9%	·	-14%
COc1ccc(S(=O)(=O)Nc2cc3[nH]c(=O)oc3cc2C)cc1	41%	·	-3%
O=C(O)c1ccc(C(=O)c2ccc3c(c2)C(=O)N(CC2CCCO2)C3=O)cc1 (stereo unspecified)	2%	0%	-18%
COc1ccccc1C(=O)NNC(=O)C(=O)Nc1ccc(C)c(Cl)c1	?	·	-18%
CCC1CCCCN1C(=O)CSc1nc(N)cc(N)n1 (stereo unspecified)	-18%	1%	7%
O=C(CCCCCNC(=O)c1ccccc1)N/N=C/c1ccco1	13%	-3%	-6%
CCCCCOC(=O)c1ccc(NC(=O)c2ccco2)cc1	26%	-1%	-9%
O=S(=O)(CC(CN1CCOCC1)N1CCOCC1)c1ccccc1 (stereo unspecified)	-12%	2%	13%
CN(C)c1cccc(C(=O)Nc2nc3ccccc3[nH]2)c1	5µM*	·	11µM*
CC[N+]1(CC)CC2=Cc3c(ccc4ccccc34)C(C)C2C1 (stereo unspecified)	-12%	·	0%
O=C(Nc1ccc2c3c(cccc13)CC2)c1ccc(Br)o1	?	-7%	?
CN(C)c1ccc(C(=S)NCc2ccco2)cc1	4µM*	-2%	7.9µM*
COc1cccc(CNC(=O)CCN2C(=O)[C@@H]3Cc4ccccc4CN3C2=O)c1	-6%	·	-4%
O=C(CSc1nn(-c2ccccc2)c(=S)s1)Nn1cnnc1	-13%	2%	-11%
SMILES	RORgamma inh	KinaseGlo FLuc	VP16 counter
FC(F)Oc1ccc(NC(=S)NN2CCOCC2)cc1	-2%	-1%	17%
Cc1noc(C)c1C(=O)N1CCC2(CCCN(Cc3nccs3)C2)CC1	7%	-1%	5%
CC(C)=CCC/C(C)=C/CC/C(C)=C/CC/C=C(\C)CC/C=C(\C)CCC=C(C)C	9%	·	-4%
Cc1ccc(C2Oc3ccccc3C3=C2C(c2cccs2)n2ncnc2N3)cc1 (stereo unspecified)	11µM*	0%	?
COc1cccc(/C=C/C(=O)c2ccc3c(c2)OCCO3)c1OC	11µM*	·	?
CC(=O)Nc1ccc(-c2csc(NNC(=O)c3ccc(C)cc3)n2)cc1	-22%	0%	3%[10 µM]
Cc1ccc2c(c1)-c1c(ssc1=S)C(C)(C)N2C(=O)CSC1=NCCS1	?	1%	-6%
CCOc1ccccc1NC(=O)C(=O)/C=C(\O)c1cc(OC)ccc1OC	?	-4%	?
COc1ccc(/C=N/NC(=O)c2cc(C)oc2C)cc1OCc1ccccc1	10µM*	·	?
CCN1C(=O)c2cccc3c(S(=O)(=O)NCC4CCCO4)ccc1c23 (stereo unspecified)	-43%	·	3%
CCOC(CNC(=O)CN1C(=O)COc2ccc(S(=O)(=O)N3CCOCC3)cc21)OCC	-8%	·	-3%
O=C1C2C3C=CC(CC3)C2C(=O)N1c1cccc(Br)c1 (stereo unspecified)	3%	·	-13%
CN(CC(=O)Nc1ccccc1Br)Cc1nc2ccccc2c(=O)[nH]1	28µM*	-7%	-17%
